An excerpt weighted towards active compounds, which were near 1.4% of everything screened.
FAS TE block – FAS thioesterase (human) inhibition; 360,000 compounds, 0.67% hits; inhibition, % at 15 µM; P49327; recombinant FAS-TE, OMFH fluorogenic substrate, fluorescence endpoint;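 active = compounds whose normalised, plate-corrected inhibition of enzyme fluorescence in the single-dose primary screen is 50% or more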;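 also: 0% = DMSO with enzyme and 100% = substrate without enzyme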
NPR1 activator – GC-A (human) enzyme activation | AID 1671463 | 370,000 compounds, 0.14% hits | activation, % at 10 µM | P16066 | HEK293 GC-A cells, cGMP TR-FRET, EC30 ANP; 0% at EC30 ANP, 100% saturating ANP; in the data active = activation above about 40%
Target sequence (P16066 whole entry, looked up): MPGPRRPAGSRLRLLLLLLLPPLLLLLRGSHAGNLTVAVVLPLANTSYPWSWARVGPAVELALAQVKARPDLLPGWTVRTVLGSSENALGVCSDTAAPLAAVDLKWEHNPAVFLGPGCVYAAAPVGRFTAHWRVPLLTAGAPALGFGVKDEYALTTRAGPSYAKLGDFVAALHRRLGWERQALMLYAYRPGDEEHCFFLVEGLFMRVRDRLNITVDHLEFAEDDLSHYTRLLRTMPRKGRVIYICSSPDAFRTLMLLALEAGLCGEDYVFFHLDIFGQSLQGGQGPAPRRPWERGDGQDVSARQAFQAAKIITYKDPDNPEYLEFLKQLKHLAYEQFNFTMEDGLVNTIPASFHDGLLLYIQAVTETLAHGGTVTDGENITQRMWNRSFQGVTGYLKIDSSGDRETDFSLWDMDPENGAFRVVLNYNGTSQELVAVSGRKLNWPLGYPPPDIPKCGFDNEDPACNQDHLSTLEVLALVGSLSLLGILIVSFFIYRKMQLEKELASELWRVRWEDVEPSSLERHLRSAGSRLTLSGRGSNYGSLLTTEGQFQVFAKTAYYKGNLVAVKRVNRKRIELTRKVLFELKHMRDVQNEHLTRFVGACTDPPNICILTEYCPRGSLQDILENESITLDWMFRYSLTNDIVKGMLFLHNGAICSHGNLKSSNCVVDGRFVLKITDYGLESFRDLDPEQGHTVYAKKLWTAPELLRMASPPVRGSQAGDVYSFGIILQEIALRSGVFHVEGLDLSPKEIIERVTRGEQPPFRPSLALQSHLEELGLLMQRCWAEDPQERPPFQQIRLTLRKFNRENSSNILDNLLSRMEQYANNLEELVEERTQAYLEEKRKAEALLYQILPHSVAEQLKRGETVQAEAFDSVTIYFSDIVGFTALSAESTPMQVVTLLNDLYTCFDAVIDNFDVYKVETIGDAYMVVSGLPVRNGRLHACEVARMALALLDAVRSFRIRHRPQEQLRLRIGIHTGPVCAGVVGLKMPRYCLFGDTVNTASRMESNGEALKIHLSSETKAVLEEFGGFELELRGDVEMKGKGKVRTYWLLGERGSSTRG
A3A deaminase – human APOBEC3A DNA deaminase inhibition | P31941 | recombinant A3A, FAM/TAMRA ssDNA deamination fluorescence | inhibition, % at 20 µM | 330,000 compounds, 0.41% hits | AID 493011;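 active = at least 40% inhibition at 20 µM here, with at most 30% in a related deaminase screen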;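 also: plate controls were A3A with DMSO for no effect and wells lacking A3A enzyme for full effect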
APOBEC3G inh – APOBEC3G (human) deaminase inhibition. AID 493012. 330,000 compounds, 0.28% hits. inhibition, % at 20 µM. recombinant A3G, ssDNA deamination FAM/TAMRA fluorescence;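 active = inhibition of at least 40% at 20 µM, with no more than 30% in the related APOBEC3A deaminase screen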;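 also: plate controls were DMSO wells with A3G for no effect and wells lacking A3G enzyme for full effect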
GC-B act – GC-B (human) receptor activation. HEK293-GC-B cells, CNP EC30, cGMP TR-FRET; 0% at EC30 CNP, 100% saturating CNP. activation, % at 10 µM. 370,000 compounds, 0.11% hits;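 active = activation at 10 µM reaching about 35% in either raw or pattern-adjusted values, limit read from the data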
Active calls of the source: *.

Screening Cc1ccccc1N(C)C(=O)Cn1nnc(-c2ccccc2F)n1 returned NPR1 activator -0.2 and GC-B act 4.2.
For CC(C)C[C@H]1COc2cc(Br)ccc2S(=O)(=O)N1Cc1cn(Cc2ccc(F)cc2)nn1 the results were NPR1 activator 1.0 and GC-B act 6.8.
Screening C/C=C/c1ccc(OCC(=O)Nc2ccc(C(N)=O)cc2)c(OC)c1 returned FAS TE block -8.3, NPR1 activator 3.0, A3A deaminase -0.5, APOBEC3G inh -5.7 and GC-B act -1.6.
Cn1c(=O)n(Cc2ccccc2)c(=O)c2c1nc1n2CCCN1CCc1ccccc1 was read as FAS TE block 21.6, NPR1 activator 29.5, A3A deaminase -0.7, APOBEC3G inh -1.4 and GC-B act 43.2*.
Screening C[C@H](CO)N1C[C@H](C)[C@@H](CN(C)C(=O)Nc2ccc(C(F)(F)F)cc2)Oc2c(NC(=O)Nc3ccc4c(c3)OCO4)cccc2C1=O returned FAS TE block 75.4*, NPR1 activator 1.1, A3A deaminase 2.1, APOBEC3G inh -5.9 and GC-B act -1.2.
For COC(=O)[C@@]1(Cc2ccc(F)cc2)[C@H]2c3cc(C(=O)N4CCCC4)n(CCc4ccc(OC)c(Br)c4)c3C[C@H]2CN1C(=O)c1ccccc1 the results were FAS TE block 42.4, NPR1 activator -9.0 and GC-B act -0.9.
Screening Cc1ccc(-n2c(SCc3nc4ccccc4[nH]3)nnc2-c2ccccn2)cc1 returned NPR1 activator -0.9 and GC-B act -9.7.
For O=C1c2ccccc2C(=O)c2c(O)c(O)cc(O)c21 the results were FAS TE block 4.8, NPR1 activator -6.8, A3A deaminase 5.3, APOBEC3G inh 0.7 and GC-B act -0.5.
Nc1nnc(COc2ccc(Br)cc2Br)s1 was read as FAS TE block -0.5, NPR1 activator 58.5*, A3A deaminase 2.0, APOBEC3G inh 2.9 and GC-B act 0.2.
CC(C)(C)OC(=O)NCCCC[C@H](NC(=O)c1nc[nH]c1C(=O)NCc1ccccc1)C(=O)OC(C)(C)C was read as FAS TE block 54.8*, NPR1 activator -2.5, A3A deaminase 1.7, APOBEC3G inh 2.0 and GC-B act 7.7.
CCOC(=O)c1c(-c2ccc(C)o2)csc1NC(=S)NC(=O)c1cccs1 was read as FAS TE block 23.0, NPR1 activator 28.6, A3A deaminase -3.0, APOBEC3G inh -5.6 and GC-B act 37.2*.
For COc1cc(-c2nc3cnccn3c2Nc2ccc(C(C)C)cc2)ccc1O the results were FAS TE block 2.5, NPR1 activator 54.8*, A3A deaminase -6.2, APOBEC3G inh -4.5 and GC-B act 1.3.
Screening CCOC(=O)c1c(C)n(CCOc2ccccc2)c2ccc(O)cc12 returned FAS TE block -3.8, NPR1 activator 56.5*, A3A deaminase -1.9, APOBEC3G inh -7.2 and GC-B act -0.7.
COc1ccccc1-c1cc(C(F)(F)F)nc(S(C)(=O)=O)n1 was read as FAS TE block 4.5, NPR1 activator 76.8*, A3A deaminase -2.2, APOBEC3G inh -0.5 and GC-B act 5.4.
Screening CCCCCn1c(NC2CCCCC2)nc2c1c(=O)[nH]c(=O)n2C returned FAS TE block 1.6, NPR1 activator 47.6*, A3A deaminase -6.6, APOBEC3G inh -5.6 and GC-B act 17.0.
O=C(CCc1ccccc1)N[C@H]1[C@@H](OC(=O)c2cccnc2)CCC[C@@]12C(=O)N(Cc1ccccc1)c1ccccc12 was read as NPR1 activator -5.2 and GC-B act -2.6.
`COc1ccccc1-c1cc(C(F)(F)F)nc(N2CCCCC2)n1` gave FAS TE block 12.0, NPR1 activator -0.2, A3A deaminase 1.4, APOBEC3G inh 0.2 and GC-B act 7.4.
O=C(/C=C/c1ccc(Cl)cc1Cl)OCC(=O)N1CCCC1 was read as FAS TE block -4.6, NPR1 activator 40.8*, A3A deaminase 0.6, APOBEC3G inh -3.3 and GC-B act -3.1.
For CN(C)c1ccc(/C=C/c2cccc[n+]2[O-])cc1 the results were FAS TE block -9.3, NPR1 activator -4.5, A3A deaminase -4.1, APOBEC3G inh -8.0 and GC-B act -5.2.
Screening CN(C)CC1CCC/C(=C\c2ccc(OC(=O)c3ccc(Cl)cc3)cc2)C1=O (stereo not drawn) returned FAS TE block 9.0, NPR1 activator 40.1* and GC-B act 4.4.
COc1ccc(C2c3c(ccc4ccccc34)Oc3ncn4nc(-c5ccco5)nc4c32)cc1OC (stereo not drawn) was read as FAS TE block 20.2, NPR1 activator -0.7, A3A deaminase -6.5, APOBEC3G inh -7.6 and GC-B act 6.9.

Screening data deposited in PubChem BioAssay by Sanford-Burnham Center for Chemical Genomics.
